From PubChem BioAssay
HSD17B inhib: qHTS Assay for Inhibitors of HSD17B4, hydroxysteroid (17-beta) dehydrogenase 4; recombinant HSD17B10, NADH fluorescence kinetic; 7.6% of 75,000 active; Potency, µM (series often up to 57.1 µM), for inactives: top-dose activity change, negative = inhibition, actives largely listed as inhibitors; AID 893, 2007;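 further: the protocol describes HADH2 (HSD17B10) and not the HSD17B4 of the title; potency means the concentration at half of the fitted maximal effect; on the % scale 0 is the no-effect control and ±100 the full control effect; nearly all actives have a fitted effect of over 70% in size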
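Activity followed as NADH fluorescence increase (ex 360, em 450 nm) every 30 seconds for 4 min, using final 90 uM beta-hydroxybutyryl CoA and 1 mM NAD+. Recombinant His-tagged enzyme, 20 nM, pH 9.0 Tris buffer, 15 min compound preincubation.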
4MU fluor: qHTS Assay for Spectroscopic Profiling in 4-MU Spectral Region; max dye-equivalent concentration, M; AID 589, 2007; compound autofluorescence, 340/450 nm, 4-MU equivalents; active compounds read high; 11% of 59,000 active; in the data active means max dye-equivalent concentration above about 10 nM; inconclusive means mostly about 1.1 nM to 9.6 nM
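Compounds in 100 mM Tris, pH 8.0, incubated 15 min at room temperature, then fluorescence read at 340 nm excitation/450 nm emission. Signal converted to 4-MU dye-equivalent concentration using an on-plate six-point 4-MU standard curve.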
HADH2 inhib: qHTS Assay for Inhibitors of HADH2 (Hydroxyacyl-Coenzyme A Dehydrogenase, Type II); 3-hydroxyacyl-CoA dehydrogenase type-2 (Homo sapiens), Q99714; recombinant HADH2, NADH fluorescence, beta-hydroxybutyryl-CoA; Potency, µM (doses to about 57.1 µM), without a hit: at the top dose activity change, negative = inhibition, usual class: inhibitors; 3.4% of 73,000 active; AID 886, 2007; further: potency means the concentration at half of the fitted maximal effect; on the % scale 0 is the no-effect control and ±100 the full control effect; nearly all actives have a fitted effect of over 60% in size
Target sequence (Q99714 whole entry, looked up, one chain of several): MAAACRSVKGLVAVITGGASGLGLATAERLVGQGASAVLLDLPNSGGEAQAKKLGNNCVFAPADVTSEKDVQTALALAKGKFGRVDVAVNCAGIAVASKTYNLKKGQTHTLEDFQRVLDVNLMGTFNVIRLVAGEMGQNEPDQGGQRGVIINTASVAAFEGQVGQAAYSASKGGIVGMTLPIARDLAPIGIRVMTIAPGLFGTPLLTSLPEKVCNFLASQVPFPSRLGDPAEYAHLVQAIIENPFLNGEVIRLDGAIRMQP
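20 nM HADH2 + cpd, 15 min RT; add 1 mM NAD+/90 uM beta-hydroxybutyryl-CoA; kinetic fluorescence 360/450 nm, 4 min. Tris-HCl pH 9.0, 0.01% Tween-20.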
AID923: qHTS Assay for Allosteric/Competitive Inhibitors of Caspase-1: Spectroscopic Profiling in AFC Spectral Region; compound fluorescence, AFC spectral region (405/520 nm); Potency, µM (top dose mostly 57.5 µM), inactives show top-dose fluorescence increase, usual class: activators; 1.1% of 75,000 active; further: potency means the concentration at half of the fitted maximal effect; 0% is about no effect
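Titrations up to 57 uM read every 20 sec for 3 min (405/520 nm) with 50 nM caspase 1 and 5 uM Ac-WEHD-AFC, pH 7.5 HEPES buffer. Fluorescence-vs-time intercept gave baseline, scaled against on-plate AFC standard.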
A350 autofl: qHTS Assay for Spectroscopic Profiling in A350 Spectral Region | AID 590, 2007 | Compound autofluorescence, 340/450 nm, Alexa 350 dye-equivalents; active compounds read high | max dye-equivalent concentration, M | 11% of 59,000 active; in the data active means max dye-equivalent concentration above about 10 nM; inconclusive means mostly about 1.1 nM to 9.6 nM
GBA activity: Glucocerebrosidase | Potency, µM | purified enzyme, resorufin glucoside fluorescence (screen aimed at inhibitors), 20 min | Lysosomal acid glucosylceramidase (Homo sapiens), P04062 | AID 360, 2006 | 1.1% of 48,000 active; in the data active means potency below about 15 µM; inconclusive means mostly about 16 µM to 33 µM;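 further: potency means the concentration at half of the fitted maximal effect; the screen sought inhibitors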
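Compounds titrated against 0.2 nM normal enzyme, 30 uM resorufin beta-D-glucopyranoside substrate, citrate/phosphate buffer with taurocholate and tween-20, pH 5.9. Reaction ran 20 min at room temperature; fluorescence (Ex 548/Em 600) gave AC50.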
The depositor's hits bear a star; i = inactive; ? = inconclusive; · = not tested or not shown; [ ] = dose if it differs, or a comment. The list is not random: actives were taken first. Their share in the collection is about 13%. Unless noted, the call rests on the fitted dose curve; in most records, active means well fitted curve in the direction sought with a large enough effect; inconclusive means small, poorly fitted or top-dose-only effect, or another doubt; inactive means no such curve, though single readings can be large; an effect the other way counts as inactive or inconclusive.

SMILES	HSD17B inhib	4MU fluor	HADH2 inhib	AID923	A350 autofl	GBA activity
O=C1NCCCC2c3cc(O)c4ccccc4c3OC12N1CCCCC1 (centres undefined)	?	2.9e-08M*	?	18%	?	>77
O=C(CSCc1ccc(Cl)cc1)c1ccco1	25µM*	?	-8%	0%	?	>77
FC(F)(F)c1ccccc1Cl	-2%	·	-1%	1%	·	·
CC(=O)NS(=O)(=O)c1ccc(NS(=O)(=O)c2ccc(F)cc2)cc1	-5%	i	-3%	2%	i	>77
C=CCSc1nnc2c(n1)OC=Nc1ccccc1-2	-2%	·	-12%	-4%	·	·
Cc1ccc(S(=O)(=O)NC(=O)Nn2c(C)nnc2C)cc1	2%	·	-6%	3%	·	·
COc1c(C)cccc1C(=O)Nc1ccc(N2CCN(S(C)(=O)=O)CC2)cc1	?	2.7e-08M*	-7%	0%	2.6e-08M*	>77
c1ccc(Nc2nc(-c3ccoc3)nc3ccccc23)cc1	?	i	-27%	2%	i	·
O=C(O)c1ccc(F)c(S(=O)(=O)Nc2cccc(F)c2)c1	3%	·	-3%	-1%	·	·
CCOc1ccc2[nH]c(=O)c(CN(Cc3ccco3)C(=O)c3cccc(F)c3)cc2c1	20µM*	1.1e-07M*	-14%	-2%	1.5e-07M*	i
COc1cc2c(cc1OC)CN(Cc1nc3ccsc3c(=O)[nH]1)CC2	-23%	3.2e-08M*	-7%	8%	4e-08M*	>77
O=C(Nc1ccccc1)c1cc(N2CCOCC2)nc2ccccc12	·	8.6e-08M*	·	·	1.2e-07M*	·
CCOC(=O)CCN1C(=O)[C@H]2[C@H]3[C@H](O)[C@H](O)C/C(=N/OCc4ccccc4)[C@H]3CC[C@@H]2C1=O	-3%[11.4 µM]	·	-3%[11.4 µM]	-1%[11.5 µM]	·	·
c1coc(-c2nc(-c3ccncc3)no2)c1	9%	i	13%	-1%	i	>77
CCOC(=O)c1ccc2nc3c(cc2c1)CCS3	25µM*	2.6e-08M*	14%	0%	2.7e-08M*	i
CC(=O)N1CCN(c2ccc(NCc3cccs3)cc2)CC1	-9%	i	7%	-1%	i	i
NC(=NCc1ccc(Cl)c(Cl)c1)NC(=O)c1nc(Cl)c(N)nc1N	25µM*	3.7e-07M*	?	2%	3.9e-07M*	·
O=C(O)/C(=C\c1ccccc1)Cc1ccccc1	-2%[11.4 µM]	i	11%[11.4 µM]	-3%[11.5 µM]	i	·
CCC(=O)Nc1nc2cc(OC)ccc2s1	10%	i	22%	0%	i	>77
O=C(CSc1n[nH]c(-c2cccs2)n1)N1CCN(S(=O)(=O)c2ccccc2)CC1	-11%	i	6%	-2%	i	i
Cc1ccc2[nH]c(=O)c(CN(C)C(=O)c3ccccn3)cc2c1	5%	i	-4%	1%	i	>77
COCCN(Cc1cc2cc3c(cc2[nH]c1=O)OCO3)C(=O)c1cccs1	?	2.1e-07M*	?	-1%	3.2e-07M*	>77
O=C(COc1ccc(Cl)cc1)Nc1ccccc1N1CCOCC1	6%	i	9%	1%	i	>77
N#Cc1c(N)nc(SCC(=O)NC2CCCCC2)c(C#N)c1-c1ccc(Cl)cc1	-6%	5.7e-08M*	-3%	0%	6.9e-08M*	>77
Cn1c(=O)n(CCc2ccccc2)c(=O)c2c1nc1n2CCN1c1ccccc1	0%	i	1%	1%	i	>77
SMILES	HSD17B inhib	4MU fluor	HADH2 inhib	AID923	A350 autofl	GBA activity
Cc1ccc2cccc(SCC(=O)NCc3ccco3)c2n1	25µM*	2.2e-08M*	?	0%	2.8e-08M*	>77
COc1ccc(C2CC(=O)N3CN(c4ccc(C)c(Cl)c4)CSC3=C2C#N)cc1 (centres undefined)	32µM*	·	1.6µM*	1%	·	·
Cc1ccccc1C(=O)NCc1ccncc1	-3%	i	-3%	0%	i	>77
CC(C)C(=O)Nc1cccc(NC(=O)c2cccnc2)c1	1%	i	-1%	1%	i	>77
O=C(O)C1CC2(C1)CC(C(=O)O)C2 (centres undefined)	-4%[11.4 µM]	i	12%[11.4 µM]	-2%[11.5 µM]	i	·
COc1cc(/C=C(\C#N)C(=O)c2ccc(O)c(O)c2)cc(I)c1O	?	i	2.5µM*	-1%	i	·
CCC=O	2%	·	-3%	3%	·	·
COc1ccc(NC(=O)c2cc(-c3cccs3)on2)cc1OC	25µM*	3e-08M*	?	-1%	3e-08M*	>77
Cc1noc(C)c1-c1ccc2ncnc(N(C)C)c2c1	-11%	i	12%	5%	i	·
O=C(Oc1ccccc1)N1CCC2(CC1)CCN(c1ccncc1)CC2	9%	i	8%	0%	i	·
C=C(C)CSc1nnc([C@@H](NC(=O)OC(C)(C)C)C(C)CC)o1 (some centres undefined)	3%	i	-6%	0%	i	>77
CN(C)c1nc(-c2ccoc2)nc2ccccc12	?	i	25µM*	0%	i	·
O=C(Nc1nccs1)c1ccc(Cl)c(S(=O)(=O)N2CCOCC2)c1	-2%	i	-1%	0%	i	>77
O=C(Nc1cccnc1)c1cc(-c2cccs2)on1	-14%	1.7e-08M*	4%	2%	1.6e-08M*	>77
CCOC(=O)[C@]1(C(NC(=O)OC)c2cccc(F)c2)CCCC1=O (some centres undefined)	4%[11.4 µM]	·	0%[11.4 µM]	1%[11.5 µM]	·	·
Cc1ccc2c(CC(=O)Nc3nc(C)cs3)coc2c1	?	i	5%	-1%	i	>77
C=C1c2cccc(O)c2C(O)=C2C(=O)[C@@]3(O)C(O)=C(C(N)=O)C(=O)[C@@H](N(C)C)[C@@H]3[C@@H](O)[C@H]12	5µM*	i	2µM*	4%[25.7 µM]	i	·
CN(C)c1nc(OCCOC(=O)COc2ccc(Cl)cc2Cl)nc(N(C)C)n1	-23%	1.2e-08M*	10%	0%	1.6e-08M*	>77
CCCN(CCC)C(=O)[C@@H](CCC(=O)O)NC(=O)c1ccccc1	6%[25.6 µM]	i	?	-4%[25.7 µM]	i	·
CCN1C(=O)[C@H]2[C@@H]3[C@H](O)[C@H](O)CC(=O)[C@H]3CC[C@H]2C1=O	2%[11.4 µM]	·	-8%[11.4 µM]	2%[11.5 µM]	·	·
